From PubChem BioAssay AID1835 (Johns Hopkins Ion Channel Center, 2009) come the findings set out here.

The campaign covered roughly 2,400 compounds. About 750 (31%) were called active. Some of the results follow. A number with no mark means an inactive call.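 Rule for the calls: active = median signal gain over dofetilide-blocked control wells reaching their mean plus 3 SD, so readout 1 at least 0; inactive = the rest.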

Chain of Voltage-gated inwardly rectifying potassium channel KCNH2 (Homo sapiens) (Q12809 whole entry, looked up): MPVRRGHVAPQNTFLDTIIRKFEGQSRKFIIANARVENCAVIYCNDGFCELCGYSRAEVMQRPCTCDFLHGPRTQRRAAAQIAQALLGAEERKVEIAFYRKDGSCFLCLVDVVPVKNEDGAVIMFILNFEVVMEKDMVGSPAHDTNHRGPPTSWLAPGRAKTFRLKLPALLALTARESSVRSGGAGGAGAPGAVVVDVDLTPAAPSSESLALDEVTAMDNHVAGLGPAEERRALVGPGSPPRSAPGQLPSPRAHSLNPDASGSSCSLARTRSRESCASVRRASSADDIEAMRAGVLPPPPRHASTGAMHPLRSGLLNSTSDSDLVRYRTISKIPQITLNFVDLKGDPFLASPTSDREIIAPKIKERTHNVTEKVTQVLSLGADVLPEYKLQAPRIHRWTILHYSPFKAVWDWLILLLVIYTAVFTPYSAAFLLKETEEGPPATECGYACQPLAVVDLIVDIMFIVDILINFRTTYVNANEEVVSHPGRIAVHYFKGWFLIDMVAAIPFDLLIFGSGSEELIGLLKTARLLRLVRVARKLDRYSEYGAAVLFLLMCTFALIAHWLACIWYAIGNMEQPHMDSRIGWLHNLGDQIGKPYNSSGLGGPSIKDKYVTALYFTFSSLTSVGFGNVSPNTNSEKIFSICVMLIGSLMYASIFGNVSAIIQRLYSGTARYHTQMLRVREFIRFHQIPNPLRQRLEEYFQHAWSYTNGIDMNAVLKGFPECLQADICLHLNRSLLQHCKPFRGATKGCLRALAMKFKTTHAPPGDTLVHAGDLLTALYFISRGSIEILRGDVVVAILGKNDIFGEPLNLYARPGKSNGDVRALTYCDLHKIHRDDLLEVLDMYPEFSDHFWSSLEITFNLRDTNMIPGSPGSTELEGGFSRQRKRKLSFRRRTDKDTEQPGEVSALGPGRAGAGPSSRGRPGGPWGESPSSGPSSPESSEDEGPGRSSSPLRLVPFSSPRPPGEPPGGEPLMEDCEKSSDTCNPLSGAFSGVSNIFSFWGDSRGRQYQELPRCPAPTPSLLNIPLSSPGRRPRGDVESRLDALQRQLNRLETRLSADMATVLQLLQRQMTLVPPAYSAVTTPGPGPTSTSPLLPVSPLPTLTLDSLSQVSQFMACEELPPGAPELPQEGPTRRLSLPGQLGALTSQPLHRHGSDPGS

This assay concerns the target Voltage-gated inwardly rectifying potassium channel KCNH2 (Homo sapiens) (UniProt Q12809). As to the kind of experiment: modulators restoring hERG flux under dofetilide – cell-based, thallium flux, duplicate retest, dofetilide IC70, confirmation (AID 1835). To be noted: hERG cell line, FluxOR thallium flux, dofetilide-blocked; at 10 µM; stronger effect = higher value. In general terms: Block of hERG is tested as a sign of cardiac risk.
With `CC(=O)N1c2ccc(N=Cc3cc(Br)cc(Br)c3O)cc2CC1C` (stereo not drawn), the activity increase over dofetilide control, less the hit threshold was -5%.
On to `S=c1[nH]nc(-c2ccc(Cl)cc2)n1Cc1ccccc1`, for which the activity increase over dofetilide control, less the hit threshold was -13%.
In the case of `O=C(NN=C1c2ccccc2-c2ccccc21)c1ccccc1`, the activity increase over dofetilide control, less the hit threshold was -5%.
As to `COc1ccc(C(CC(=O)O)NC(=O)C(c2ccccc2)c2ccccc2)cc1` (stereo not drawn), the activity increase over dofetilide control, less the hit threshold is -10%.
As to `CN1C(=O)/C(=N\OC(=O)c2cccc3ccccc23)c2ccccc21`, the activity increase over dofetilide control, less the hit threshold was 15% (active).
For `O=C(O)Cc1ccc(NC(=O)C2CC=CCC2C(=O)O)cc1` (stereo not drawn), the activity increase over dofetilide control, less the hit threshold is -14%.
In the case of `Cc1cc(C)c(S(=O)(=O)NCc2ccccn2)c(C)c1`, the activity increase over dofetilide control, less the hit threshold is -6%.
The result for `CCn1c(=S)[nH]c2sc3c(c2c1=O)CCCC3` reads 27% (active); that for `Cc1ccc(NC(=O)CN2C(=O)N/C(=C/c3ccccc3OCc3cccc(C(=O)O)c3)C2=O)cc1`, -16%; that for `C/C(=N\NC(=O)c1cc2ccccc2cc1O)c1ccc(C)o1`, 50% (active).
Take `COc1ccccc1C(=O)NNC(=O)C(=O)Nc1ccc(C)c(Cl)c1`: the activity increase over dofetilide control, less the hit threshold was 99% (active).
On to `Cc1cc(=O)[nH]c(SCC(=O)NC2CCCCC2)n1`, for which the activity increase over dofetilide control, less the hit threshold was 0%.
Then `CN(C(=S)NC(=O)c1ccccc1Br)C1CCCCC1`, with 1% (active).
With `CC(=O)OCC1O[C@@H](O[C@@H]2C[C@H]3C(C)(C)[C@H](OC(C)=O)CC[C@]3(C)[C@H]3CC[C@]45C[C@]4(CC[C@H]5[C@@H](C)C[C@@H](O)[C@H](O)C(C)(C)O)[C@@]32C)[C@H](O)[C@@H](O)[C@@H]1O` (stereo partly drawn), the activity increase over dofetilide control, less the hit threshold was 12% (active).
With `CCCCN(C(=O)CC1CCCC1)c1c(N)n(CC(C)C)c(=O)[nH]c1=O`, the activity increase over dofetilide control, less the hit threshold was -4%.
For the compound `O=C(Cn1c(=O)oc2ccccc21)Nc1ccc(F)c(F)c1`, the activity increase over dofetilide control, less the hit threshold is -29%.
With `COc1ccc(C2/C(=C(/O)c3ccc(Br)cc3)C(=O)C(=O)N2C)cc1` (stereo not drawn), the activity increase over dofetilide control, less the hit threshold is -7%.
On to `O=C1C(=Cc2cccn2-c2ccc(O)cc2)C(=O)c2ccccc21`, for which the activity increase over dofetilide control, less the hit threshold was -18%.
For `C/C(=C/CCC(C)C1CCC2(C)C3CCC4C(C)(C)C(=O)CCC4(C)C3=CCC12C)C(=O)O` (stereo not drawn), the activity increase over dofetilide control, less the hit threshold was 15% (active).
As to `CN(c1cccc(NS(=O)(=O)c2cccc([N+](=O)[O-])c2)c1)S(C)(=O)=O`, the activity increase over dofetilide control, less the hit threshold is -19%.
The result for `CC(C)(C)c1ccc(/C=N/NC(=S)Nc2cccnc2)cc1` reads -11%; that for `CC1CCN(c2ccc3c(c2)S(=O)(=O)c2ccccc2C3=O)CC1`, -27%; that for `CCOC(=O)C(=CNc1cc(C)ccn1)C(=O)OCC`, 10% (active).
As to `COc1ccc(CN2CCn3ncc(C(=O)Nc4ccccc4)c3C2=O)cc1`, the activity increase over dofetilide control, less the hit threshold is -16%.
Consider `CCCCn1c(=S)[nH]c2ccccc2c1=O`, for which the activity increase over dofetilide control, less the hit threshold is 3% (active).
`CCN(CCCn1c(=S)[nH]c2ncccc2c1=O)c1ccccc1`: the activity increase over dofetilide control, less the hit threshold was -2%.
The result for `COc1ccccc1C(=O)COC(=O)c1ccc(-n2cnnn2)cc1` reads -21%; that for `O=c1cc(-c2ccccc2)cc(-c2ccccc2)n1O`, 22% (active).
With `CCOc1ccc(N(CC)C(=O)COc2cc(=O)n(C)c3ccccc23)cc1`, the activity increase over dofetilide control, less the hit threshold is 1% (active).
As for `CCOC(=O)c1sc(NC(=O)c2ccccc2C(=O)O)c(C(=O)OCC)c1C`, the activity increase over dofetilide control, less the hit threshold is -4%.
Regarding `Oc1c(Br)cc(Br)cc1C=Nc1ccc2c(c1)OCCO2`, the activity increase over dofetilide control, less the hit threshold is -12%.
Turning to `CSc1ccc(S(=O)(=O)N2CCC(C(=O)Nc3ccccc3C(F)(F)F)CC2)cc1`, the activity increase over dofetilide control, less the hit threshold is -17%.
Consider `COc1ccc(-n2nc(C)cc2Nc2ccccc2C(=O)O)cc1`, for which the activity increase over dofetilide control, less the hit threshold is 31% (active).
Then `c1ccc2oc(-c3nn4c(Cn5cnc6ccccc65)nnc4s3)cc2c1`, with -12%; and `Nc1cc(=O)[nH]c(SCC(=O)N2CCCCC2)n1`, with -10%; and `CCn1c(SCC(=O)NC(=O)NCc2ccco2)nc2sc(C)c(C)c2c1=O`, with 18% (active).
Then `CCCCCCn1c(-c2cccs2)n[nH]c1=S`, with -8%; and `CSc1nc2ccc(S(=O)(=O)N3CCc4ccccc43)cc2s1`, with 0%; and `Cc1ccc(OCc2ccoc2C(=O)O)cc1C`, with 11% (active).
Regarding `Cc1ccc(C(=O)N/N=C(/CC(=O)c2cccs2)C(F)(F)F)cc1`, the activity increase over dofetilide control, less the hit threshold was 3% (active).
`CCOC(=O)Cc1csc(NC(=S)NC(=O)c2ccccc2C)n1`: the activity increase over dofetilide control, less the hit threshold is 3% (active).
For the compound `CCOC(=O)C1=C(Cn2cnc3ccccc32)NC(=O)NC1c1cc(C)ccc1C` (stereo not drawn), the activity increase over dofetilide control, less the hit threshold is -10%.
Then `COc1ccc(-c2cc(=O)oc3cc(OCC(C)=O)ccc23)cc1`, with -27%; and `COc1ccc(C(=O)NNC(=O)C(=O)Nc2ccc(C)cc2)cc1`, with 30% (active).
Then `CC(C)COn1c(=S)[nH]c2ccccc2c1=O`, with 18% (active); and `CCN(CC)c1ccc(NC(=S)NC(=O)c2cccs2)cc1`, with 8% (active).
On to `Nc1ncnc(Oc2cccc3cccnc23)c1[N+](=O)[O-]`, for which the activity increase over dofetilide control, less the hit threshold is -12%.
Take `CCOc1ccc(NC(=O)CS(=O)CC(=O)NC2CCCc3ccccc32)cc1` (stereo not drawn): the activity increase over dofetilide control, less the hit threshold was -7%.
